The record followed here is publication PMC4336329 (PLoS ONE, 2015).

Among all 310,000 compounds or so, about 14,000 (4.5%) showed an effect of 50% or more. Effects have a minus sign here. This is one part of a sample in which strong results are shown more often than they occur.
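Note: peak tail current of the secondary pulse compared with the same well before compound.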

In this test the target is human ether-à-go-go-related gene (hERG) potassium channel (human, UniProt Q12809). In words: primary screen, population patch clamp on CHO cells stably expressing hERG; higher = less effect of the substance.
human ether-à-go-go-related gene (hERG) potassium channel, sequence (Q12809 whole entry, looked up): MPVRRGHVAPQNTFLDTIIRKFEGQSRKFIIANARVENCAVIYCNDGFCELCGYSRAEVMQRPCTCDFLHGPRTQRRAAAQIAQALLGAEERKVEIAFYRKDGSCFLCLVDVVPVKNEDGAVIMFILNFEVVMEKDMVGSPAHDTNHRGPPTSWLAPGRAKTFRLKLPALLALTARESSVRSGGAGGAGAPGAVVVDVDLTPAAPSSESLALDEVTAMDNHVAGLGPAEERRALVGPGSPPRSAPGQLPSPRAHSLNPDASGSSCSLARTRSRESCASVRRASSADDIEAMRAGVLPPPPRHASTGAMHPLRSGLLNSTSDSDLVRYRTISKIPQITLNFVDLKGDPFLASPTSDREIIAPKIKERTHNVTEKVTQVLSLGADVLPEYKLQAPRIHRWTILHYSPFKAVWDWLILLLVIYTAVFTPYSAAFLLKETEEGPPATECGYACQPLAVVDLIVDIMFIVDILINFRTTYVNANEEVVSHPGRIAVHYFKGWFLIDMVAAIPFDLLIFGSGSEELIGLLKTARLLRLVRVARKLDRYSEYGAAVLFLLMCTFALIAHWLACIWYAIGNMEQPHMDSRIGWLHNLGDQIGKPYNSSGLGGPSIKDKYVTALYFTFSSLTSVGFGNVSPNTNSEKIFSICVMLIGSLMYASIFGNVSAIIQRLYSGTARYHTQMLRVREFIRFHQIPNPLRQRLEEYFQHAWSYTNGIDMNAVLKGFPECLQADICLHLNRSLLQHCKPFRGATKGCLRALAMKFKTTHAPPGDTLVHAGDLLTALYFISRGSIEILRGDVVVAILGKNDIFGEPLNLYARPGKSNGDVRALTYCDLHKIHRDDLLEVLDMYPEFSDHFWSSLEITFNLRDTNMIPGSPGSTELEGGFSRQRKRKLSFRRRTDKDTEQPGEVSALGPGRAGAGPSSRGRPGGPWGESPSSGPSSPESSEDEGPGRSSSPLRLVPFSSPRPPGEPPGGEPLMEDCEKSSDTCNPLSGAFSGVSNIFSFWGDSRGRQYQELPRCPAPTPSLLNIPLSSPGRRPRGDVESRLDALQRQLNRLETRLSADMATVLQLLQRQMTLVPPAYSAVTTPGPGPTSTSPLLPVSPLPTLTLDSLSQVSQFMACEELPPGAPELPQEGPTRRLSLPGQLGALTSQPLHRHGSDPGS
For the compound `CCOc1ccccc1CN1CCC(n2nccc2NC(=O)CCc2ccccc2)CC1`, the “hERG current change (%, negative = inhibition) at 10uM” value was -38.6%.

Turning to `O=C(c1ccc(Cn2c(=S)[nH]c3ccccc3c2=O)cc1)N1CCN(c2ccccn2)CC1`, the “hERG current change (%, negative = inhibition) at 10uM” value is 8.99%.

On to `CCOc1ccccc1CN1CCN(Cc2csc(C(C)=O)c2)CC1CCO` (stereo not shown), for which the “hERG current change (%, negative = inhibition) at 10uM” value is -44.5%.

On to `CCO.CCn1c(COc2ccc3c(c2)OCO3)nnc1SCC(=O)O`, for which the “hERG current change (%, negative = inhibition) at 10uM” value is recorded as -0.394%.

In the case of `CC(=O)N(CN1C(=O)c2ccccc2C1=O)c1cccc(C)c1`, the “hERG current change (%, negative = inhibition) at 10uM” value is given as 4.43%.

Turning to `O=C(NCc1ccccc1Cl)/C(=C\c1cccnc1)NC(=O)c1ccccc1`, the “hERG current change (%, negative = inhibition) at 10uM” value is -48.7%.

As for `NNC(=O)CC12CC3CC(C1)CC(n1ncnn1)(C3)C2`, the “hERG current change (%, negative = inhibition) at 10uM” value worked out at -15.1%.

As for `O=C(COC(=O)c1cc(=O)c2ccccc2o1)Nc1ccc2ccccc2c1`, the “hERG current change (%, negative = inhibition) at 10uM” value is 17.6%.

Take `COc1cc(CNCCCN2CCOCC2)c(Br)cc1OCC(=O)Nc1ccccc1C`: the “hERG current change (%, negative = inhibition) at 10uM” value came out at -15.3%.

Turning to `COc1ccc(N2CCN(C(=O)CSc3nnc4n3C(C)(C)Cc3ccccc3-4)CC2)cc1`, the “hERG current change (%, negative = inhibition) at 10uM” value amounted to -23.8%.

`Cc1cccc(N2CC(O)(c3cccs3)[N+]3=C2CCCC3)c1C.[Br-]` (stereo not shown): the “hERG current change (%, negative = inhibition) at 10uM” value is given as -43.5%.

Turning to `O=C(NCCc1cccc(F)c1)/C(=C/c1cccnc1)NC(=O)c1ccccc1`, the “hERG current change (%, negative = inhibition) at 10uM” value is reported as -36.4%.

As to `O=S1(=O)CCO[C@H]2Cc3ccccc3[C@H]2N1Cc1cccc(Cl)c1`, the “hERG current change (%, negative = inhibition) at 10uM” value was -28.4%.

For `FC(F)(F)c1nc(SCc2ccc(Cl)cc2Cl)n[nH]1`, the “hERG current change (%, negative = inhibition) at 10uM” value was -0.342%.

In the case of `Cc1nnc2n1-c1ccc(Br)cc1C(c1ccccc1Cl)=NC2`, the “hERG current change (%, negative = inhibition) at 10uM” value is -21.1%.

Regarding `CCOC(=O)c1ccc(-[n+]2c(-c3ccccc3)cc(-c3ccccc3)cc2-c2ccccc2)cc1.[O-][Cl+3]([O-])([O-])[O-]`, the “hERG current change (%, negative = inhibition) at 10uM” value is given as -77.9%.

Regarding `Cc1ccc(-n2nnnc2SCC(=O)N2CCN(C(=O)c3ccco3)CC2)c(C)c1`, the “hERG current change (%, negative = inhibition) at 10uM” value is reported as -76%.

In the case of `Cc1cc(C)nc(-n2nc(C)cc2NC(=O)CN2CCCC2)n1`, the “hERG current change (%, negative = inhibition) at 10uM” value was -34.1%.

As for `CCOc1ccccc1NC1=C(Cl)C(=O)N(c2ccc(OC)cc2)C1=O`, the “hERG current change (%, negative = inhibition) at 10uM” value is on record as -10.4%.

In the case of `CC(C)C(=O)N1CCN(c2ccccc2NC(=O)Cc2ccc(Cl)cc2)CC1`, the “hERG current change (%, negative = inhibition) at 10uM” value is recorded as -69.7%.

For `CCC(C)Sc1cccc(-c2nc3cc(C)ccn3c2NCc2ccccc2)c1.O=C(O)C(F)(F)F` (stereo not shown), the “hERG current change (%, negative = inhibition) at 10uM” value worked out at 4.02%.

Take `CCN(CCNC(=O)CN1CCN(Cc2ccc(Cl)cc2)C1=O)c1ccccc1`: the “hERG current change (%, negative = inhibition) at 10uM” value is -52%.

With `COc1cccc(NC(=O)C(=O)NCC(c2ccco2)N2CCc3ccccc3C2)c1` (stereo not shown), the “hERG current change (%, negative = inhibition) at 10uM” value is given as -9.29%.

Consider `CSc1nc(NCCCN(C)C)c2c3c(sc2n1)CN(C)CC3`, for which the “hERG current change (%, negative = inhibition) at 10uM” value amounted to 1.56%.

`CCCCNC(=O)CN1CCN(Cc2ccc3cc(OC)ccc3c2)CC1.O=C(O)C(=O)O`: the “hERG current change (%, negative = inhibition) at 10uM” value was -69%.

`CCN(CC)CCN(C(=O)c1ccc2c(c1)CCCC2)c1nc2ccc(F)cc2s1.Cl`: the “hERG current change (%, negative = inhibition) at 10uM” value is given as -1.94%.

Regarding `CCOc1ccccc1NC(=O)N1CCCC(c2nc(-c3ccc(C)o3)no2)C1` (stereo not shown), the “hERG current change (%, negative = inhibition) at 10uM” value is -52.5%.

With `Cc1ccc(S(=O)(=O)N(C)CC(=O)Nc2ccccc2)cc1`, the “hERG current change (%, negative = inhibition) at 10uM” value amounted to -20%.

With `O=C(CCS(=O)(=O)c1cccs1)N1CCCC1`, the “hERG current change (%, negative = inhibition) at 10uM” value is given as 3.18%.

Turning to `CC(C)n1c(NCc2cccs2)nc2ccccc21`, the “hERG current change (%, negative = inhibition) at 10uM” value is -12.6%.

Take `COc1ccc(OC)c(Nc2ccc(Nc3cc(OC)ccc3OC)nn2)c1`: the “hERG current change (%, negative = inhibition) at 10uM” value was determined as -2.07%.

Take `CCc1ccc(NC(=S)N(CCCN2CCN(C)CC2)Cc2cccs2)cc1`: the “hERG current change (%, negative = inhibition) at 10uM” value is -62.5%.

Turning to `Clc1ccccc1-c1nn2c(-c3ccncc3)nnc2s1`, the “hERG current change (%, negative = inhibition) at 10uM” value is -7.89%.

In the case of `Cc1cccc(NC(=O)OC2CN3CCC2CC3)c1` (stereo not shown), the “hERG current change (%, negative = inhibition) at 10uM” value is recorded as -9.77%.

In the case of `CCN(CC(=O)NCc1ccc(Cl)cc1)C(=O)CSc1ccccc1`, the “hERG current change (%, negative = inhibition) at 10uM” value is reported as -65.6%.

`O=C(NCc1cccs1)C1CCN(S(=O)(=O)c2ccccc2F)CC1`: the “hERG current change (%, negative = inhibition) at 10uM” value is recorded as 10.4%.

For the compound `Cc1ccc(-n2cc(CNCCN3CCOC3=O)c(-c3ccc(F)cc3)n2)cc1`, the “hERG current change (%, negative = inhibition) at 10uM” value is reported as -63.2%.

Take `CCc1cc2cc(C)ccc2nc1SCC(=O)NNC(=O)c1ccco1`: the “hERG current change (%, negative = inhibition) at 10uM” value is 21.9%.

`Cc1onc(-c2ccccc2)c1C(=O)NNC(=S)NC(=O)/C=C/c1ccccc1`: the “hERG current change (%, negative = inhibition) at 10uM” value is given as 16.2%.

For the compound `O=C(CCc1nc2ccccc2c(=O)[nH]1)Nc1nnc(SCc2ccc(F)cc2)s1`, the “hERG current change (%, negative = inhibition) at 10uM” value was 7.47%.

Regarding `CN1CCN(Cc2ccccc2Sc2ccccc2)CC1.O=C(O)/C=C\C(=O)O`, the “hERG current change (%, negative = inhibition) at 10uM” value was -82%.

Turning to `O=C(NCC(c1ccco1)N1CCc2ccccc2C1)C(=O)Nc1cc(F)ccc1F` (stereo not shown), the “hERG current change (%, negative = inhibition) at 10uM” value is -52.3%.

For the compound `Cc1nc(-c2ccccc2)nn1-c1ccc([N+](=O)[O-])cc1`, the “hERG current change (%, negative = inhibition) at 10uM” value was -26.2%.

With `CCc1ccc(CN(C)C(=O)CCc2nc3ccccc3n(-c3ccc(OC)cc3)c2=O)cc1`, the “hERG current change (%, negative = inhibition) at 10uM” value is -0.36%.

With `COc1ccc(N2CCN(C(CNC(=O)C(=O)NC3CC3)c3ccco3)CC2)cc1` (stereo not shown), the “hERG current change (%, negative = inhibition) at 10uM” value was 13.6%.

As to `CCOc1ccc(/C=C2\SC(=S)N(NC(=O)c3ccncc3)C2=O)cc1OC`, the “hERG current change (%, negative = inhibition) at 10uM” value stood at 16.9%.

With `O=C(NNC(=O)c1ccc([N+](=O)[O-])cc1)c1ccc(Br)cc1`, the “hERG current change (%, negative = inhibition) at 10uM” value was 14.5%.

For `COc1ccc(Nc2nnc(-c3ccc(C)cc3)c3ccccc23)cc1C(=O)N1CCCCC1`, the “hERG current change (%, negative = inhibition) at 10uM” value was -33.7%.

Regarding `Cc1cc(OCC(O)CN2CCN(c3ccccn3)CC2)cc(C)c1Cl.Cl` (stereo not shown), the “hERG current change (%, negative = inhibition) at 10uM” value is given as -0.237%.

Consider `Cc1cc(C(=O)N/N=C/c2ccc(Cl)c([N+](=O)[O-])c2)c(C)n1-c1ccc(F)cc1`, for which the “hERG current change (%, negative = inhibition) at 10uM” value is -2.41%.

Consider `CCN1CCN(c2ccc(S(=O)(=O)N3CCOCC3)cc2NC(=O)/C=C/c2ccc(OC)c(OC)c2)CC1`, for which the “hERG current change (%, negative = inhibition) at 10uM” value was determined as 10.4%.

`CNc1nccc(-c2ccc(F)cc2)c1C#N`: the “hERG current change (%, negative = inhibition) at 10uM” value was 6.25%.
